SNCA expr inh = reduces expression of the alpha-synuclein gene; AID 1671194; 0.17% of 140,000 active; Potency, µM (top dose mostly 57.2 µM), inactives show at the highest dose activity change, negative = inhibition, most hits filed as inhibitors; HEK-293 SNCA-luciferase knock-in, luminescence, 24 h;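 note: potency is the fitted concentration of half-maximal effect; plate controls were DMSO cells for no effect and cell-free wells for full effect; nearly all actives have a fitted effect of over 45% in size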
KDM5B inh = KDM5B demethylase inhibition. 2.6% of 220,000 active. Potency, µM (series often up to 57.7 µM), most hits filed as inhibitors. KDM5B demethylase, FDH-coupled NADH fluorescence (FDH is formaldehyde dehydrogenase). Q9UGL1; note: potency is the fitted concentration of half-maximal effect; 0% is about no effect; nearly all actives have a fitted effect of over 70% in size
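Here, H3K4me3 peptide (12.5 µM in substrate mix) is demethylated by KDM5BΔAP, 200 nM final, after 10 min compound exposure. Formaldehyde product is coupled through FDH (0.25 U/mL in mix) to NADH fluorescence; 30-min ΔRFU feeds dose-response curves.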
IP6K1 inh = IP6K1 kinase inhibition; Q92551; IP6K1 kinase, ADP-Glo luminescence, 2 h; active compounds read low; activity change, % (series mostly up to about 58 µM); 0.81% of 140,000 active; in the data active = activity change below about -25%; note: % is set by controls: 0 for no effect and ±100 for the full control effect
Target sequence (Q92551 whole entry, looked up): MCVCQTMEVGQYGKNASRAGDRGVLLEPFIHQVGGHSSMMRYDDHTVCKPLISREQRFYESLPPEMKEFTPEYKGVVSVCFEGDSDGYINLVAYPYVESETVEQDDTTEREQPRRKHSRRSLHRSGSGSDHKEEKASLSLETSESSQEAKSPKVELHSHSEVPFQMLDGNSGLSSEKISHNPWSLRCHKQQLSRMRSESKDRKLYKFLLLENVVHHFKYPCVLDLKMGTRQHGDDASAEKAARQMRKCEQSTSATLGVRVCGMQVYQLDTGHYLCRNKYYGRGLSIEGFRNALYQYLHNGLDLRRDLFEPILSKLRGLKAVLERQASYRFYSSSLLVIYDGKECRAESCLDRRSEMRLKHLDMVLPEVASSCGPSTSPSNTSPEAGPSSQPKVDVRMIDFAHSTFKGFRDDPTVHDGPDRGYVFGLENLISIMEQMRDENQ
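ADP-Glo luminescence measures ADP made by human IP6K1 during a 2 h RT reaction with ATP/IP6 (mix at 1.3 mM/130 uM); top library doses 57.5 and 19.1 uM final.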
HEK293 viab = cell viability loss counter-screen. HEK-293-SNCA-luc viability, GF-AFC fluorescence, 24 h. Potency, µM (series often up to 57.1 µM), inactives show top-dose activity change, negative = cytotoxicity, hits mostly cytotoxic. 0.12% of 150,000 active;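 note: potency is the fitted concentration of half-maximal effect; 0% = DMSO-treated cells and -100% = medium-only wells without cells; nearly all actives have a fitted effect of over 30% in size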
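Cytotoxicity counterscreen: after 24 h compound treatment of genome-edited SNCA-luciferase HEK-293 cells, live-cell protease substrate GF-AFC read by fluorescence after 30 min; activity scaled between DMSO (0%) and medium-only (-100%), curves Hill-fitted.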
* marks the source's active call; other numbers are inactive results; i = inactive; ? = inconclusive; / = no result given; [ ] = another dose, or the depositor's remark. Hits are enriched below; roughly 2.8% of the tested compounds scored in any of these assays. Unless noted, calls come from the whole dose curve; as a rule, active = well fitted curve in the direction sought with a large enough effect; inconclusive = small, poorly fitted or top-dose-only effect, or another doubt; inactive = no such curve, though single readings can be large; an effect the other way counts as inactive or inconclusive.

SMILES | SNCA expr inh | KDM5B inh | IP6K1 inh | HEK293 viab
O=C(NCc1cccc(Cl)c1)c1noc(-c2ccc3c(c2)OCO3)n1 | 13% | 28µM* | -3 | 0%
O=C(C1CCCN1C(=O)c1ccc(C(F)(F)F)cc1)N1CCC(N2Cc3cccn3C2=O)CC1 (centres undefined) | -12% | / | 24 | 5%
O=C(Cc1ccc(F)cc1)N1CCCC(C(=O)N2CCC(c3ccccc3)CC2)C1 (centres undefined) | -13% | / | 7 | -3%
COc1ccc(S(=O)(=O)N2CCc3nc4cc(-c5ccccc5)[nH]n4c(=O)c3C2)cc1 | -28% | ? | 0 | 14%
O=C(c1ccc2nnc(-c3ccc(Cl)cc3)n2c1)N1CCN(Cc2ccccc2)CC1 | ? | / | 5 | -16%
Cc1nn2c(c1-c1ccccc1Oc1ccccc1)N(Cc1ccc(C(=O)O)cc1)CCC2 | ? | 35µM* | 5 | ?
COc1cc(-c2nccc3c(=O)cc(N4CCOCC4)oc23)ccn1 | 7%[87.6 µM] | 25µM* | -24 | -6%[87.6 µM]
c1coc(-c2ccnc3nc(C4CCC4)nn23)c1 | 29% | 28µM* | 11 | 9%
COCc1nc(NCc2cn3cc(C)sc3n2)cc(C2CC(N)C2)n1 (centres undefined) | 6% | ? | -11 | 4%
CCC(C=C[C@@H]1OC(=O)C=C[C@H]1C)=C[C@H](C)CC=CC(C)=C[C@@H](C)C(=O)[C@@H](C)[C@H](O)[C@@H](C)CC(C)=CC(=O)O | 0.16µM* | / | / | ?
CN1C[C@@H](NC(=O)Nc2ccc(Cl)cc2)C[C@H]1c1nc(-c2ccc(F)cc2)no1 | -1%[87.6 µM] | i | -1 | ?
CN1CCN(CC(=O)C(C#N)c2ccccc2)CC1 (centres undefined) | / | i | / | /
CCN1CCN(CCNC(=O)c2nnn3cc(-c4ccccc4)[nH]c(=O)c23)CC1 | 0% | 28µM* | -14 | -2%
O=C(O)CCn1ncc2cc(OCC3CCN(C(=O)C4CCCC4)CC3)ccc21 | -15%[87.6 µM] | i | -3 | 1%[87.6 µM]
O=C(O)Cn1ccc2cc(OCc3cccc(-c4ccncc4)c3)cnc21 | -12%[87.6 µM] | ? | -4 | -3%[87.6 µM]
COc1ccccc1-c1cnc(Nc2cccnc2)c2c1CCO2 | 15%[87.6 µM] | i | 11 | -16%[87.6 µM]
O=C(c1cc(-c2ccccc2)n[nH]1)N1CCc2c(nc(-c3ccc(F)cc3)[nH]c2=O)C1 | -3% | i | 6 | -9%
Cc1ccc(-c2cc3c(=O)n(CCNC(=O)c4cnccn4)ccn3n2)cc1C | -5% | 22µM* | 0 | 0%
O=C(NCc1ccccc1)c1csc(Nc2ccncn2)n1 | 9.6µM* | / | -1 | ?
Nc1ccc(C(=O)O)c([N+](=O)[O-])c1 | / | i | / | /
CN(C)C(=O)c1nc(-c2ccccc2)c2ccccn12 | 36%[87.6 µM] | i | 21 | 5%[87.6 µM]
CC(C)(C)c1cc(CCC(=O)NC2CC2)cc(C(C)(C)C)c1O | / | i | / | /
COCC(=O)N1C[C@H](NC(=O)C(=O)c2cccn2C)[C@@H](C2CC2)C1 | 6% | i | 1 | -1%
O=C(NCc1nnc2n1C(C(=O)O)CC2)c1ccc2c(c1)OC(F)(F)O2 (centres undefined) | -2% | 25µM* | 0 | -5%
O=C(NCc1ccccc1Cl)C1CCCN(c2cnc3ccccc3n2)C1 (centres undefined) | / | i | / | /
SMILES | SNCA expr inh | KDM5B inh | IP6K1 inh | HEK293 viab
CC[n+]1c(/C=C/C=C2/N(C)c3ccccc3C2(C)C)sc2ccccc21 | ? | / | / | 10µM*
COc1ccc(NC2CCCN(CC(=O)Nc3ccc(C)cn3)C2)cc1 (centres undefined) | -5% | 16µM* | 0 | -1%
CCS(=O)(=O)c1ncc(Cl)c(C(=O)N2CCN(c3ccc(OC)cc3)CC2)n1 | ? | ? | -3 | 14µM*
COc1nc2nc(CCc3ccccc3)n(C)c2cc1-c1ccncc1 | 46%[87.6 µM] | ? | 15 | -14%[87.6 µM]
COc1ccc(-c2ccc3nnc(CNC(=O)c4cc(F)ccc4F)n3n2)cc1 | 3% | 28µM* | 15 | 4%
COCCNC(=O)[C@@H]1C[C@@H](c2ccc(F)cc2)N([S+](=O)([O-])c2cccnc2)C1 | 30%[87.6 µM] | 35µM* | -3 | 3%[87.6 µM]
CN(Cc1ccccc1C(F)(F)F)C(=O)c1cccc(Cl)c1 | -17%[87.6 µM] | i | -12 | 0%[87.6 µM]
Cc1cccc(CCNC(=O)c2noc(-c3ccc4c(c3)OCO4)n2)c1 | -10% | 32µM* | 0 | 6%
Cc1ccc(CC(=O)NCc2nnc3cc(-c4nc(C5CC5)no4)ccn23)cc1 | -10% | 28µM* | -8 | 5%
COc1cc(CNc2nc(-c3c(C)noc3C)cc3cc(C)oc23)cc(OC)c1 | -29%[87.6 µM] | 32µM* | 10 | ?
COc1ccc(-c2nc(-c3nnn4c3COC(c3ccc(C)cc3)C4)no2)cc1OC (centres undefined) | -4% | 14µM* | 6 | -9%
COc1cccc(-c2cc3c(=O)n(CCNC(=O)c4ccccn4)ccn3n2)c1 | 36% | 32µM* | -11 | -4%
C=Cc1ccc(Cn2c(C(=O)O)c(CNCCc3ccccc3)c3ccc(C)cc32)cc1 | ? | ? | -4 | 28µM*
Cc1ccc(C)c(C(=O)NCc2nnc3cc(-c4nc(C(C)C)no4)ccn23)c1 | 3% | 14µM* | 39 | 12%
O=C(C1CCCN(Cc2cccc(-c3ccsc3)c2)C1)N1CCN(Cc2ccccc2)CC1 (centres undefined) | / | / | -15 | /
COCCC(=O)N1CCNc2cnc(Nc3cccc(C(F)(F)F)c3)nc2C1 | 27%[87.6 µM] | ? | -10 | -3%[87.6 µM]
CN(C)Cc1cccc(-c2cc3c(ccn3Cc3ccncc3)c(N3CCOCC3)n2)c1 | -5%[87.6 µM] | 40µM* | 1 | -16%[87.6 µM]
CC(C)CC(=O)Nc1ccc(OCc2cc(=O)n3ccsc3n2)cc1 | / | i | / | /
COc1ccc(-c2ccc3nnc(CNC(=O)CCc4cccc(OC)c4)n3n2)cc1 | 12% | ? | 8 | -14%
CCCn1cc2c3c(cccc31)CN(C(=O)c1cccc(C#N)c1)CC2 | 2% | ? | 16 | 1%
Cc1nn(-c2ccccc2)c2c1C(C)N(C1CCN(C(=O)c3cccc(Cl)c3)C1)C2=O (centres undefined) | / | / | -3 | /
O=C(NCc1ccc(Cl)cc1)c1ccc2nnc(-c3cc(C(F)(F)F)cc(C(F)(F)F)c3)n2c1 | 3% | / | -4 | ?
Cc1c(NC(=O)c2ccc([N+](=O)[O-])o2)cccc1-c1nc2ccccc2o1 | / | i | / | /

Screening results (PubChem BioAssay)
